Source: PubChem BioAssay
The entries come from a sample that favours hits as a whole.
RMI FANCM FP: inhibitors of human RMI core complex binding to FANCM MM2 | 70,000 tested, 0.58% active | Fluorescence polarization, RMI core complex with F-MM2 peptide; hits give low values | FP signal (polarization) at 33 µM; in the data active means FP signal below about 40
The depositor's hits bear a star.

SMILES	RMI FANCM FP
N#C/C(=C\Nc1ccc(S(=O)(=O)N=C(N)N)cc1)c1nc(-c2ccc([N+](=O)[O-])cc2)cs1	104
Cc1ccc(C)c(CS(=O)(=O)O)c1	69
O=C(CCN1C(=O)S/C(=C\C=C\c2ccccc2)C1=O)Nc1ccc(Cl)cc1	53
CCOC(=O)c1c(NC(=O)CCS(=O)(=O)c2ccc(Cl)cc2)sc2c1CCN(C(C)=O)C2	66
O=C(CCc1ccccc1)N1CCN(c2ccc(N3CCCCC3)nn2)CC1	54
Cc1c(C(=O)N2CCN(C3c4ccccc4-c4ccccc43)CC2)cnn1-c1ccccc1	61
COc1ccc(C(=O)Nc2ccc3c(c2)CN(C(=O)C2CC2)CC3)c(OC)c1OC	68
O=C(/C=C/c1ccco1)NCCc1csc(-c2ccc(C(F)(F)F)cc2)n1	59
CC1/C=C/C=C/CC/C=C/C=C/C=C/C=CC(O[C@@H]2O[C@H](C)[C@@H](O)[C@H](N)[C@@H]2O)CC(O)C(C(=O)O)C(O)CC(=O)CC(O)C(O)CCC(O)CC(O)CC(O)CC(=O)OC(C)C(C)C1O (stereo partly specified)	61
COc1nn(C)cc1C(=O)Nc1ccc(C(F)(F)F)cc1	57
N#Cc1ccc(CO/N=C(/N)c2ccc(Cl)cc2)cc1	54
COc1cccc2sc(Nc3nc(C(C)(C)C)cs3)nc12	61
Cc1ccc(-c2ccc(=O)n(CCCNS(=O)(=O)c3c(C)cc(C)cc3C)n2)cc1	70
NC(=O)Nc1ccc(F)cc1F	57
CCCOc1ccc(-c2cc(C(=O)N=Nc3c(O)[nH]c4ccccc34)[nH]n2)cc1	58
COc1ccc(CCS(=O)(=O)NCC2CCN(Cc3ccccc3)CC2)cc1	77
CCc1ccc(/C=N\Nc2ncnc3nc[nH]c23)cc1	63
CCOC(=O)N1CCc2c(sc(NC(=O)CCS(=O)(=O)c3ccccc3)c2C(N)=O)C1	69
COCCn1c(=NC(=O)c2cc(Cl)cc(Cl)c2)sc2cc(NC(C)=O)ccc21	76
O=C(Nc1nc(-c2ccccn2)cs1)c1ccc2ncsc2c1	84
O=C(N/N=C\c1cn(-c2ccccc2)nc1-c1ccc([N+](=O)[O-])cc1)c1cccs1	63
CCN1C(=O)Cc2cc(NC(=O)COc3cccc(OC)c3)ccc21	69
Cc1nc2sc(C)c(C)n2c(=O)c1NC(=O)c1ccncc1	63
O=C1N=c2ccccc2=CC1=Cc1sc(=S)n(Cc2ccccc2)c1O	56
CCc1nn(C)c2c(=O)c(=O)c2n(C)[nH]1	32*
SMILES	RMI FANCM FP
N/C(Cc1cccs1)=N/O	64
CCCCCCNC(=O)C1c2ccccc2Oc2ccccc21	56
Cc1cc(-c2ccccn2)c(-c2cc(Cl)cc(Cl)c2)[nH]1	32*
Cc1cc(/C(N)=N\OC(=O)c2cccs2)c(-c2ccccc2)o1	58
CS(=O)(=O)N1CCC(C(=O)Nc2nc(-c3ccc4c(c3)CCCC4)cs2)CC1	68
Nc1ncnc(NNC(=O)CNC(=O)c2ccco2)c1[N+](=O)[O-]	62
C[C@]12CCC3c4ccc(O)cc4CCC3C1CCC2=O (stereo partly specified)	65
CC(C)(C)c1ccc(-c2nnc(SCC(=O)c3ccc(F)cc3)n2-c2ccc3c(c2)OCO3)cc1	60
Cc1ccc(N=C2C=C(Cl)C(=O)C(Cl)=C2)cc1	54
O=[N+]([O-])c1ccc(SC2=NCCN2)c(Cl)c1	53
O=C1OC([C@@H](O)CO)[C@H](O)[C@@H]1O (stereo partly specified)	54
CCOC(=O)C(=Cc1ccc(-c2ccccc2[N+](=O)[O-])o1)C(=O)OCC	58
COc1ccc(S(=O)(=O)N=C2C=C(Nc3cccc(C)c3)C(=O)c3ccccc32)cc1	13*
Cc1cc(NC(=O)CSc2ncnc3c2cnn3-c2ccc(Cl)cc2)no1	58
CC(=O)ON1C(=O)c2cccc3c([N+](=O)[O-])ccc(c23)C1=O	-6*
CN(C)C(CNC(=O)c1cccs1)c1cccc2ccccc12 (stereo unspecified)	50
CC1=CC(=NS(=O)(=O)c2cccc([N+](=O)[O-])c2)C=CC1=O	-23*
O=S(=O)(N=C(Nc1ccc2ccccc2c1)c1ccccc1)c1ccc(Cl)cc1	63
COc1cc(C)c(C)cc1S(=O)(=O)NCC(c1ccc(N(C)C)cc1)N1CCc2ccccc21 (stereo unspecified)	19*
CCOC(=O)c1c(NC(=O)c2cc(S(=O)(=O)C(C)C)c(SC)s2)sc(C)c1C	37*
Cc1cc(NC(=O)C(=O)NCC2CCN(Cc3ccco3)CC2)c2ccccc2n1	74
CCOC(=O)c1cnc2cc(C(F)(F)F)ccc2c1Nc1ccc(S(=O)(=O)N(C)C)cc1	65
Oc1c(Cl)cc(Cl)cc1C=Nc1ccc2n[nH]nc2c1	25*
COC(=O)c1ccc(NC(=O)Cc2c(C)nc(SCc3cccc(OC)c3)[nH]c2=O)cc1	63
NC(=S)c1ccc(F)cc1	48
SMILES	RMI FANCM FP
CNN1C(=O)c2cccc3cccc(c23)C1=O	55
COc1ccc(Cl)cc1NC(=O)CSc1nnc(CNC(=O)c2cccc([N+](=O)[O-])c2C)o1	64
COc1ccc(-c2cc(-c3ccc(C)c(C)c3)nc(SCC(=O)NCc3ccc4c(c3)OCO4)c2C#N)cc1OC	104
COCCN1CCCc2ccc(NS(=O)(=O)c3cc(C)c(C)cc3OC)cc21	60
Cc1ccc(N2C(=O)C=CC2=O)c([N+](=O)[O-])c1	-7*
O=C(CN1CCOCC1)Nc1nnc(-c2cccs2)s1	60
O=S(=O)(Nc1cc(Br)c(O)c2ccccc12)c1ccc2ccccc2c1	29*
O=C(NC(=O)c1csc([N+](=O)[O-])c1)NN1CCOCC1	56
CCOC(=O)COc1ccc(-c2cc(-c3ccccc3)c3cc(Cl)ccc3n2)cc1	64
O=C(Cc1ccccc1)NN1C(=O)/C(=C/c2cccc([N+](=O)[O-])c2)SC1=S	59
CCCc1c2c(cc3c(=O)cc(C(=O)OCC)oc13)CCCC2	32*
CCOC(=O)c1c(NC(=O)CC(NCc2cccnc2)C(=O)O)sc2c1CCCC2 (stereo unspecified)	52
O=C(Nc1cccs1)N1CCn2cccc2C1c1ccc(F)cc1 (stereo unspecified)	15*
Cc1cc2cc(CNC(=O)c3ccccc3F)ccc2n1C	58
CCOc1ccc(-c2cc(=O)n(CC(=O)N3CCN(c4ccc(F)cc4)CC3)cn2)cc1	75
CC(C)N1CCc2c(sc(NC(=O)c3ccnn3C)c2-c2nc3ccccc3s2)C1	-7*
COC(=O)c1c(NC(=O)C(C)C)sc2c1CCN(Cc1ccccc1)C2	59
COc1cccc(N2CC(c3nc4ccccc4n3CC(O)COc3cc(C)cc(C)c3)CC2=O)c1 (stereo unspecified)	59
CCCOc1ccc(Br)cc1C1C(C(N)=O)=C(C)Nc2ncnn21 (stereo unspecified)	68
COC(=O)c1c(NC(=O)CC2S/C(=N\N=C/c3ccc([N+](=O)[O-])cc3)NC2=O)sc2c1CCCC2 (stereo unspecified)	14*
Cc1nn(C2CCS(=O)(=O)C2)c2nc(-c3cccs3)cc(C(=O)Nc3ccc(F)c(F)c3)c12 (stereo unspecified)	62
COc1ccc(CCNC(=O)CSc2ncnc3[nH]ncc23)cc1OC	55
CCOC(=O)c1c(C)oc2c1c(C=NC(C)c1ccccc1)c(O)c1ccccc12 (stereo unspecified)	39
COc1ccc(-c2ccc(=O)n(CCCNC(=O)Nc3ccc(F)cc3F)n2)cc1	69
COc1ccc(-c2cc(-c3ccccc3)nc3sc(C(=O)NCC4CCCO4)c(N)c23)cc1 (stereo unspecified)	9*
O=C(CSc1nnc(-c2ccncc2)o1)Nc1cccc([N+](=O)[O-])c1	54
Nc1ncncc1-c1ccc(Cl)cc1	49
